# Results published in PubChem BioAssay (Tox21).
# Several values for one entry are separate records, joined by “and”; a condition that tells them apart may be missing. Identical values can stand only once. Results filed as inconclusive are left out. A call without a number means that no potency is given here. The source holds several records for some structures; these can differ, active in one and inactive in another. Activity calls are given as the source filed them. The call rests on the fitted dose curve.
# Test: qHTS assay for small molecule agonists of the p53 signaling pathway - cell viability (AID 651633); further: nearly all actives have a fitted effect of over 30% in size
# Settings: p53RE-bla HCT-116 viability, ATP luminescence, 16 h; series mostly up to 83.3 µM
# In short: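 p53RE-bla cells were treated with compound for 16 hours at 37 C. Cytotoxicity was then measured as CellTiter-Glo luminescence after 30 min at room temperature.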
# Potency means the concentration at half of the fitted maximal effect.
row,SMILES,Potency
1,CC1CCc2cc(F)cc3c(=O)c(C(=O)O)cn1c23 (stereo unspecified),inactive
2,CC1=CCC(C(C)C)C=C1 (stereo unspecified),inactive
3,CC(=O)c1ccc2c(c1)[C@H](NC(=O)c1ccc(F)cc1)[C@@H](O)C(C)(C)O2,inactive
4,C=C(C)C(=O)OC(C)C,inactive
5,CC(C)c1ccccc1C(C)C,inactive
6,CCOc1cc(OCC)c(C(=O)CCC(=O)O)cc1OCC,inactive
7,CC(C)CCCC(C)CCO (stereo unspecified),inactive
8,CC(C)(C)C1CCCCC1O (stereo unspecified),inactive
9,CCC(=O)OC(C)(C)C1CC=C(C)CC1 (stereo unspecified),inactive
10,Cc1ncsc1CCO,inactive
11,CCCOc1ccc2nc(NC(=O)OC)[nH]c2c1,inactive
12,COCCOCCOCCOCCOC,inactive
13,CC(=O)Nc1ccc(/C=N/NC(N)=S)cc1,inactive
14,COc1ccc(C(C)=O)cc1,inactive
15,N=C(N=C(N)N)N1CCOCC1,inactive
16,CCCCCCCCCO,inactive
17,CC[C@H](C)[C@H](N)C(=O)O,inactive
18,Cc1cc(NC(=O)C(=O)O)cc(C)c1Oc1ccc(O)c2c1CCC2,inactive
19,O=C(C(=O)c1ccc(Br)cc1)c1ccc(Br)cc1,inactive

row,SMILES,Potency
1,C#CCOC(=O)[C@@H](C)Oc1ccc(Oc2ncc(Cl)cc2F)cc1,inactive
2,CC(C)=CCCC(C)CC=O (stereo unspecified),inactive
3,COCCO,inactive
4,O=C=NC1CCC(CC2CCC(N=C=O)CC2)CC1 (stereo unspecified),inactive
5,CC(C)c1cccc(C(C)C)c1NC(=O)NS(=O)(=O)c1cc(C(C)(C)O)co1,inactive
6,N#Cc1cc2ccccc2c2ccccc12,inactive
7,Nc1nc(N)c2nc(CNc3ccc(C(=O)N[C@@H](CCC(=O)O)C(=O)O)cc3)cnc2n1,inactive and 45.3 nM (active)
8,C1=Cc2ccccc2C1,inactive
9,CCCCCc1ccc(N)cc1,inactive
10,Cc1cccc(OCCOc2cccc(C)c2)c1,inactive
11,Cc1ccc(C(=O)C(C)CN2CCCCC2)cc1 (stereo unspecified),inactive
12,N#Cc1c(F)cccc1F,inactive
13,Nc1cnn([C@@H]2O[C@H](CO)[C@@H](O)[C@H]2O)c(=O)n1,inactive
14,CC[C@H](C)[C@@H](C(=O)O)n1sc2ccccc2c1=O,inactive
15,O=C1[C@H](CC[C@H](O)c2ccc(F)cc2)[C@@H](c2ccc(O)cc2)N1c1ccc(F)cc1,inactive
16,CC(C)(C)C(=O)OCOP(=O)(COCCn1cnc2c(N)ncnc21)OCOC(=O)C(C)(C)C,inactive
17,CC(=O)CC(=O)c1ccccc1,inactive
18,CCCCCCc1ccc(N)cc1,inactive
19,CC(=O)[C@@]1(O)CC[C@H]2[C@@H]3C[C@H](C)C4=CC(=O)CC[C@]4(C)[C@H]3CC[C@@]21C,inactive

# Test: qHTS assay for small molecules that induce genotoxicity in human embryonic kidney cells expressing luciferase-tagged ATAD5 - cell viability (AID 651634); further: nearly all actives have a fitted effect of over 25% in size
# Settings: HEK293T ATAD5-luc cells viability, CellTiter-Fluor, 15.5 h; series mostly up to 83.3 µM
# In short: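 HEK293T cells carrying luciferase-tagged ATAD5, 2,000 cells/well, exposed to compound for 15.5 hr at 37C. Viability read as live-cell protease activity by CellTiter-Fluor fluorescence after 30 min at 37C.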
row,SMILES,Potency
1,CC1CCc2cc(F)cc3c(=O)c(C(=O)O)cn1c23 (stereo unspecified),inactive
2,CC1=CCC(C(C)C)C=C1 (stereo unspecified),inactive
3,CC(=O)c1ccc2c(c1)[C@H](NC(=O)c1ccc(F)cc1)[C@@H](O)C(C)(C)O2,inactive
4,C=C(C)C(=O)OC(C)C,inactive
5,CC(C)c1ccccc1C(C)C,inactive
6,CCOc1cc(OCC)c(C(=O)CCC(=O)O)cc1OCC,inactive
7,CC(C)CCCC(C)CCO (stereo unspecified),inactive
8,CC(C)(C)C1CCCCC1O (stereo unspecified),inactive
9,CCC(=O)OC(C)(C)C1CC=C(C)CC1 (stereo unspecified),inactive
10,Cc1ncsc1CCO,inactive
11,CCCOc1ccc2nc(NC(=O)OC)[nH]c2c1,150 nM (active)
12,COCCOCCOCCOCCOC,inactive
13,CC(=O)Nc1ccc(/C=N/NC(N)=S)cc1,inactive
14,COc1ccc(C(C)=O)cc1,inactive
15,N=C(N=C(N)N)N1CCOCC1,inactive
16,CCCCCCCCCO,inactive
17,CC[C@H](C)[C@H](N)C(=O)O,inactive
18,Cc1cc(NC(=O)C(=O)O)cc(C)c1Oc1ccc(O)c2c1CCC2,inactive
19,O=C(C(=O)c1ccc(Br)cc1)c1ccc(Br)cc1,inactive

row,SMILES,Potency
1,C#CCOC(=O)[C@@H](C)Oc1ccc(Oc2ncc(Cl)cc2F)cc1,inactive
2,CC(C)=CCCC(C)CC=O (stereo unspecified),inactive
3,COCCO,inactive
4,O=C=NC1CCC(CC2CCC(N=C=O)CC2)CC1 (stereo unspecified),inactive
5,CC(C)c1cccc(C(C)C)c1NC(=O)NS(=O)(=O)c1cc(C(C)(C)O)co1,inactive
6,N#Cc1cc2ccccc2c2ccccc12,inactive
7,Nc1nc(N)c2nc(CNc3ccc(C(=O)N[C@@H](CCC(=O)O)C(=O)O)cc3)cnc2n1,inactive
8,C1=Cc2ccccc2C1,inactive
9,CCCCCc1ccc(N)cc1,inactive
10,Cc1cccc(OCCOc2cccc(C)c2)c1,inactive
11,Cc1ccc(C(=O)C(C)CN2CCCCC2)cc1 (stereo unspecified),inactive
12,N#Cc1c(F)cccc1F,inactive
13,Nc1cnn([C@@H]2O[C@H](CO)[C@@H](O)[C@H]2O)c(=O)n1,inactive
14,CC[C@H](C)[C@@H](C(=O)O)n1sc2ccccc2c1=O,inactive
15,O=C1[C@H](CC[C@H](O)c2ccc(F)cc2)[C@@H](c2ccc(O)cc2)N1c1ccc(F)cc1,inactive
16,CC(C)(C)C(=O)OCOP(=O)(COCCn1cnc2c(N)ncnc21)OCOC(=O)C(C)(C)C,inactive
17,CC(=O)CC(=O)c1ccccc1,inactive
18,CCCCCCc1ccc(N)cc1,inactive
19,CC(=O)[C@@]1(O)CC[C@H]2[C@@H]3C[C@H](C)C4=CC(=O)CC[C@]4(C)[C@H]3CC[C@@]21C,inactive
